Experimental data reported in PubChem BioAssay AID1159580 (chemical genetic matrix, 2015).
Where “and” joins values, the source holds several entries; their conditions need not be identical. Equal values may be shown once. Out of some 5,500 compounds screened, about 2,000 (36%) were called active. Another 18% or so got no clear call; they are omitted. Rule as the data show it: active = normalized growth mostly below about 0.91 (no sharp cut-off); inconclusive = no clear call, values can overlap the other calls; inactive = mostly above about 0.92. The list shows a part of the results.

Test: chemical genetic growth profiling, strain panel (AID 1159580);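 also: tested at 20 µM; growth read once vehicle control cultures reached saturation at 30 °C; 1 = growth at the plate median or of vehicle wells; lower values mean less growth of the strain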
Conditions: S. cerevisiae deletion strains, growth OD

Measured: normalized growth

NCC1CCC(C(=O)O)CC1 (stereo not drawn)
inactive: locus YAL021C, strain ccr4, hits give low values 1 | locus YAL026C, strain drs2, hits give low values 0.998 | locus YAL030W, strain snc1, hits give low values 1 | locus YBL061C, strain skt5, hits give low values 0.979 | locus YBR009C, strain hhf1, hits give low values 0.992 | locus YBR021W, strain FUR4, hits give low values 0.988 | locus YBR023C, strain chs3, hits give low values 0.992 | locus YBR171W, strain sec66, hits give low values 0.986 | locus YBR229C, strain ROT2, hits give low values 1 | locus YBR231C, strain swc5, hits give low values 0.988 | locus YBR279W, strain paf1, hits give low values 1.01 | locus YCL011C, strain gbp2, hits give low values 1 | locus YCL016C, strain dcc1, hits give low values 0.993 | locus YCL029C, strain bik1, hits give low values 0.982 | locus YCL061C, strain MRC1, hits give low values 0.999 | locus YCL069W, strain vba3, hits give low values 0.991 | locus YCR088W, strain abp1, hits give low values 0.989 | locus YDL005C, strain med2, hits give low values 0.974 | locus YDL035C, strain GPR1, hits give low values 0.985 | locus YDL040C, strain nat1, hits give low values 0.972 | locus YDL074C, strain BRE1, hits give low values 1.04 | locus YDL101C, strain DUN1, hits give low values 0.996 | locus YDL134C, strain PPH21, hits give low values 0.985 | locus YDL185W, strain tfp1, hits give low values 0.965 | locus YDL192W, strain arf1, hits give low values 0.994 | locus YDR001C, strain nth1, hits give low values 0.987 | locus YDR069C, strain doa4, hits give low values 0.984 | locus YDR101C, strain arx1, hits give low values 1 | locus YDR137W, strain rgp1, hits give low values 1 | locus YDR150W, strain NUM1, hits give low values 0.986 | locus YDR159W, strain sac3, hits give low values 0.974 | locus YDR162C, strain NBP2, hits give low values 0.973 | locus YDR195W, strain ref2 0.956 | locus YDR297W, strain sur2, hits give low values 0.973 | locus YDR318W, strain mcm21, hits give low values 0.978 | locus YDR334W, strain swr1, hits give low values 1.01 | locus YDR335W, strain msn5, hits give low values 1 | locus YDR388W, hits give low values 0.999 | locus YDR392W, strain spt3, hits give low values 1 | locus YDR502C, strain sam2, hits give low values 0.996 | locus YEL003W, strain gim4, hits give low values 0.995 | locus YEL037C, strain rad23, hits give low values 0.991 | locus YEL061C, strain CIN8 (second series), hits give low values 1 | locus YEL061C, strain CIN8, hits give low values 1 | locus YER015W, strain faa2, hits give low values 0.987 | locus YER016W, strain bim1, hits give low values 0.971 | locus YER110C, hits give low values 0.988 | locus YER111C, strain swi4, hits give low values 0.978 | locus YER155C, strain BEM2 (second series), hits give low values 0.974 | locus YER155C, strain BEM2, hits give low values 0.995 | locus YER167W, strain BCK2, hits give low values 0.997 | locus YFR010W, strain ubp6, hits give low values 0.99 | locus YGL078C, strain dbp3, hits give low values 0.998 | locus YGL086W, strain mad1, hits give low values 1 | locus YGL173C, strain kem1, hits give low values 0.974 | locus YGL227W, strain vid30, hits give low values 0.998 | locus YGL240W, strain doc1, hits give low values 0.999 | locus YGL248W, strain PDE1, hits give low values 1.01 | locus YGL253W, strain hxk2, hits give low values 0.977 | locus YGR078C, strain PAC10, hits give low values 1.04 | locus YGR135W, strain pre9, hits give low values 0.96 | locus YGR252W, strain gcn5, hits give low values 1.02 | locus YHR013C, strain ard1, hits give low values 0.979 | locus YHR027C, strain rpn1, hits give low values 0.996 | locus YHR030C, strain SLT2, hits give low values 0.98 and 1.04 | locus YHR079C, strain IRE1 (second series), hits give low values 0.985 | locus YHR079C, strain IRE1, hits give low values 1.06 | locus YHR094C, strain hxt1, hits give low values 0.999 | locus YHR129C, strain ARP1, hits give low values 0.986 | locus YHR142W, strain chs7, hits give low values 0.994 | locus YHR200W, strain rpn10, hits give low values 0.973 | locus YIL066C, strain RNR3, hits give low values 1 | locus YIL073C, strain SPO22, hits give low values 0.909 | locus YIL125W, strain kgd1, hits give low values 0.995 | locus YIR030C, strain dcg1, hits give low values 0.987 | locus YJL092W, strain hpr5, hits give low values 0.986 | locus YJL095W, strain BCK1 (second series), hits give low values 0.986 | locus YJL095W, strain BCK1, hits give low values 1.04 and 1.01 | locus YJL115W, strain asf1, hits give low values 0.98 | locus YJL129C, strain trk1, hits give low values 0.997 | locus YJL134W, strain LCB3, hits give low values 0.997 | locus YJL154C, strain vps35, hits give low values 0.988 | locus YJL164C, strain tpk1, hits give low values 0.985 | locus YJL166W, strain qcr8, hits give low values 0.983 | locus YJL168C, strain set2, hits give low values 0.999 | locus YJL187C, strain SWE1 (second series), hits give low values 1.02 | locus YJR043C, strain POL32, hits give low values 1 | locus YJR066W, strain TOR1, hits give low values 0.98
